The values that follow come from PubChem BioAssay (NCATS).

Records with an inconclusive call do not appear. Where a call stands in place of a potency, no number is given. Active and inactive are the calls of the source. Calls come from the whole dose curve; as a rule, active = well fitted cell-killing curve with a large enough effect; inconclusive = small, poorly fitted or top-dose-only effect, or effect the other way; inactive = flat fitted curve, though single readings scatter.
Potency is the fitted concentration of half-maximal effect.

For this test, the system named is PA-1. The experiment in a line: Primary qHTS to identify gynecologic anti-cancer compounds using libraries of approved drugs and bioactive compounds (AID 1345084). Note: nearly all actives have a fitted effect of over 55% in size. Particulars: Gynecologic cancer cell panel viability, ATPlite luminescence, 48 h; series mostly up to 57.5 µM. The procedure, abridged:
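Measured: luminescence after ATPlite addition (15 min, RT). Exposure: 48 h, 37 C, 5% CO2.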
For orientation: In qHTS, concentration-response curves come from the screen itself.
Regarding `Nc1ccc(N)c([N+](=O)[O-])c1`, the Potency entry was “inactive”. Same read-out and setting: in the case of `CC(C)n1cnc2c(Nc3cccc(Cl)c3)nc(NCCO)nc21` it was “inactive”; in that of `COc1ccc(-c2c(C)c(C(=O)NN3CCCCC3)nn2-c2ccc(Cl)cc2Cl)cc1`, “inactive”. With `Cc1c(C(=O)NCCCO)cnn1-c1nc(-c2cccc(C(F)(F)F)c2)cs1`, the Potency entry was “inactive”.

As for `C[C@@H](O[C@H]1OCCN(Cc2n[nH]nc2CN(C)C)[C@H]1c1ccc(F)cc1)c1cc(C(F)(F)F)cc(C(F)(F)F)c1`, the Potency entry was “inactive”. With `CC[C@H](C)[C@H]1O[C@]2(CC[C@@H]1C)C[C@@H]1C[C@@H](C/C=C(\C)[C@@H](O[C@H]3C[C@H](OC)[C@@H](O[C@H]4C[C@H](OC)[C@@H](O)[C@H](C)O4)[C@H](C)O3)[C@@H](C)/C=C/C=C3\CO[C@@H]4[C@H](O)C(C)=C[C@@H](C(=O)O1)[C@]34O)O2`, the Potency result was “inactive”. On the same count and under the same terms, in the case of `COc1cc2nc(-c3cc(F)ccc3O)nc(N[C@@H]3CNC[C@H]3C(C)(C)O)c2cc1OC` it was “inactive”; in that of `Cc1cc(CN)cc(C)c1NC(=O)c1ccc(-c2cc(Cl)ccc2Cl)o1`, “inactive”; in that of `C=C1C(=O)O[C@@H]2/C=C(/C)CC3C=C(C[C@H](OC(=O)/C(C)=C\C)[C@@H]12)C(=O)O3` (some centres undefined), “inactive”. Same read-out and setting: with `CC1(C)SC2C(NC(=O)[C@H](NC(=O)N3CCNC3=O)c3ccccc3)C(=O)N2C1C(=O)O` (some centres undefined) the entry was “inactive”; with `CC1(C)SC2C(NC(=O)[C@H](C(=O)O)c3ccsc3)C(=O)N2C1C(=O)O` (some centres undefined), “inactive”; with `COc1ccc(-c2nc(-c3cc(C(F)(F)F)cc(C(F)(F)F)c3)n(Cc3ccc(C(N)=O)cc3)c2-c2ccc(OC)cc2)cc1`, “inactive”. On the same count and under the same terms, with `Fc1ccccc1CNCc1ccc(-c2ccnc3[nH]ccc23)cc1` the entry was “inactive”; with `CCCCc1nc(C)c(CC(=S)N(C)C)c(=O)n1Cc1ccc(-c2ccccc2-c2nn[nH]n2)cc1`, “inactive”; with `CO[C@@H]1[C@@H](O[C@H]2O[C@@H](C)[C@H](O[C@@H]3C[C@](C)(O)[C@H](O)[C@@H](C)O3)[C@@H](N(C)C)[C@@H]2O)[C@@H](CC=O)C[C@@H](C)[C@@H](O[C@H]2CC[C@H](N(C)C)[C@H](C)O2)/C=C/C=C/C[C@@H](C)OC(=O)C[C@H]1O`, “inactive”.

In the case of `CNc1cc(OC)c(C(=O)N[C@@H]2CCN(Cc3ccccc3)[C@@H]2C)cc1Cl`, the Potency result was “inactive”.

Take `CN([C@H]1c2cc(OCCCC(F)(F)F)ccc2OC(C)(C)[C@@H]1O)S(C)(=O)=O`: the Potency entry is “inactive”. In the case of `CCOC(=O)CCC(=O)O[C@H]1[C@H](O[C@@H]2[C@@H](C)[C@H](O[C@H]3C[C@@](C)(OC)[C@@H](O)[C@H](C)O3)[C@@H](C)C(=O)O[C@H](CC)[C@@](C)(O)[C@H](O)[C@@H](C)C(=O)[C@H](C)CC2(C)O)O[C@H](C)C[C@@H]1N(C)C` (some centres undefined), the Potency result was “inactive”. As for `COc1cc(-c2cc(-c3cccc(O)c3)cnc2N)cc(OC)c1OC`, the Potency entry was “inactive”.

As to `CC(=O)Nc1ccc(C(=O)Nc2ccccc2N)cc1`, the Potency was 7.08 µM (active).

With `C[C@H](NC(=O)C(C)(C)Oc1ccc(C(F)(F)F)cn1)[C@@H](Cc1ccc(Cl)cc1)c1cccc(C#N)c1`, the Potency result is “inactive”. `CC(CCC1(O)OC2CC3C4CC=C5CC(O[C@@H]6O[C@H](CO)[C@@H](O[C@@H]7O[C@H](CO)[C@@H](O)[C@H](O)[C@H]7O)[C@H](O)[C@H]6O[C@@H]6O[C@@H](C)[C@H](O)[C@@H](O)[C@H]6O)CCC5(C)C4CCC3(C)C2C1C)CO[C@@H]1O[C@H](CO)[C@@H](O)[C@H](O)[C@H]1O` (some centres undefined): the activity change, negative = cytotoxicity is 4.42% [at 11.6 µM] (inactive). Regarding `CC(C)c1ccc(NC(=O)C(c2ccccc2)N(C)C(=O)Cc2c[nH]c3ccccc23)cc1` (centres undefined), the Potency entry was “inactive”. The same measure, in the same setting: in the case of `CCCCC(=O)N(Cc1ccc(-c2ccccc2-c2nn[nH]n2)cc1)C(C(=O)O)C(C)C` (centres undefined) it was “inactive”; in that of `CCCCc1nc(Cl)c(CO)n1Cc1ccc(-c2ccccc2-c2nnn[nH]2)cc1`, “inactive”; in that of `COc1ccc2c(c1)CN(C(=O)CCN1CCC(Cc3ccccc3)CC1)CCS2`, “inactive”. For `C=C1C(=O)O[C@@H]2[C@H]1[C@H](O)C[C@]1(C)[C@@H](O)CC=C(C)[C@@H]21`, the Potency result is “inactive”.

In the case of `CCNC(=O)[C@@H]1CCCN1C(=O)[C@H](CCCN=C(N)N)NC(=O)[C@H](CC(C)C)NC(=O)[C@@H](CC(C)C)NC(=O)[C@H](Cc1ccc(O)cc1)NC(=O)[C@H](CO)NC(=O)[C@H](Cc1c[nH]c2ccccc12)NC(=O)[C@H](Cc1cnc[nH]1)NC(=O)[C@@H]1CCC(=O)N1`, the Potency result was “inactive”. As to `COc1ccc(C2(CNC(=O)[C@](C)(Cc3c[nH]c4ccccc34)NC(=O)Nc3ccc([N+](=O)[O-])cc3)CCCCC2)nc1`, the Potency result is “inactive”.
